IL1B secr inh: inflammasome signaling inhibition, IL-1 beta readout; AID 743279; activity change, % at 57.5 µM; THP-1 LPS/ATP IL-1B secretion, AlphaLISA, 16 h; hits give low values; actives 4.7% (n = 360,000); in the data active = activity change below about -50%; inconclusive = mostly about -30% to -49%
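Secreted IL-1B measured by AlphaLISA bead assay after 16 h compound exposure of THP-1 cells; compounds (final up to 57.5 uM) added 1 h before LPS (250 ng/mL) and ATP (1.25 mM) stimulation; lower signal means less secretion.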
HT1080 IDH1KD tx: HT-1080 IDH1 knockdown cell toxicity (counter line). HT-1080 IDH1 knockdown viability, ATP luminescence, 48 h. Potency, µM (doses to about 46.1 µM), for inactives: top-dose activity, negative = toxicity, usual class: cytotoxic. actives 2% (n = 360,000);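 note: potency is the fitted concentration of half-maximal effect; 0% = DMSO wells and -100% = cell-free medium wells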
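IDH1KD HT-1080 cells, 750/well, RPMI + 5% FBS; compound pinned after 2 h settling; 48 h, 37 °C; CellTiter-Glo luminescence; % activity normalised to DMSO and no-cell wells; curves fitted, classed by r2 and efficacy.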
TDP1 cell CPT: growth inhibition of DT40 Tdp1-/-;hTDP1 cells with camptothecin (screen for TDP1 inhibitors). actives 12% (n = 420,000). AID 686979. Potency, µM (series often up to 46.2 µM), inactives show at the top dose activity change, negative = growth inhibition, usual class: inhibitors. chicken DT40 Tdp1-/-;hTDP1 cells + 20 nM CPT, ATP luminescence, 48 h; note: potency is the fitted concentration of half-maximal effect; nearly all actives have a fitted effect of over 55% in size
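Cell growth measured by CellTiter-Glo luminescence after a minimum 48 h, 37 C compound exposure with 20 nM CPT in Tdp1-knockout DT40 cells stably expressing hTDP1, seeded 400/well; qHTS titration format.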
DT40 TDP1 no CPT: qHTS for Inhibitors of human tyrosyl-DNA phosphodiesterase 1 (TDP1): qHTS in cells in absence of CPT; DT40 Tdp1-/- hTDP1 cells, no CPT, ATP luminescence, 48 h; Potency, µM (highest dose often 46.2 µM), for the others: at the top dose activity change, negative = growth inhibition, most hits filed as inhibitors; actives 15% (n = 420,000); note: potency is the fitted concentration of half-maximal effect; nearly all actives have a fitted effect of over 55% in size
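Stably hTDP1-transfected Tdp1-null chicken DT40 cells were treated with library compounds minus camptothecin and grown for at least 48 hr at 37 °C, after which cellular ATP was quantified by luminescence.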
ELG1 DNA repair: ELG1-dependent DNA repair inhibition | HEK293T ELG1-luciferase reporter, luminescence, 16 h; DNA damage induced by 5-fluorouridine | Potency, µM (series often up to 46.1 µM), for the others: at the highest dose activity change, negative = inhibition, most hits filed as inhibitors | actives 2.3% (n = 330,000); note: potency is the fitted concentration of half-maximal effect; nearly all actives have a fitted effect of over 55% in size
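In this reporter screen, reduction of luminescence relative to DMSO vehicle indicated activity. Compounds and 5-fluorouridine were added together to 2,000 cells per well, incubated for 16 hr at 37 °C, then developed with ONE-Glo.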
HT1080-NT tox: kills 2HG-producing HT-1080-NT fibrosarcoma cells. HT-1080-NT fibrosarcoma viability, CellTiter-Glo ATP luminescence, 48 h. Potency, µM (series often up to 46.1 µM), for inactives: at the highest dose activity, negative = less viability, actives largely listed as cytotoxic. actives 1.6% (n = 360,000). AID 686970;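 note: NT is the 2HG producing partner of a matched IDH1 knockdown line; potency is the fitted concentration of half-maximal effect; 0% = DMSO-treated cells and -100% = media-only wells without cells; nearly all actives have a fitted effect of over 55% in size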
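A 48-hour cytotoxicity screen used HT-1080-NT cells plated 2 hours before compound delivery. ATP-based CellTiter-Glo luminescence measured viability, normalized to DMSO and no-cell controls.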
* = called active by the depositor; ? = inconclusive; / = no result given; ! = not active in a repeat. Sampled rows, rich in hits. Any-hit rate of the full collection: about 19%. Unless noted, calls come from the whole dose curve; as a rule, active = well fitted curve in the direction sought with a large enough effect; inconclusive = small, poorly fitted or top-dose-only effect, or another doubt; inactive = no such curve, though single readings can be large; an effect the other way counts as inactive or inconclusive. Unless noted, % is set by controls: 0 for no effect and ±100 for the full control effect.

SMILES	IL1B secr inh	HT1080 IDH1KD tx	TDP1 cell CPT	DT40 TDP1 no CPT	ELG1 DNA repair	HT1080-NT tox
CSc1ccccc1C(=O)NCc1nc(-c2cccc(NC(=O)c3ccoc3C)c2)oc1C	/	/	?	21µM*	/	/
Cc1nn(CC(=O)N2CCCCC2)c(=O)c2cc3occc3n12	/	/	-6%	-9%	/	/
COc1cc(OC)cc(C(=O)NC(C(=O)Nc2ccc3c(c2)OCO3)C(C)C)c1 (stereo not given)	-21	-2%	0%	?	-18%	-2%
Brc1ccc2nc(-c3ccncc3)c(NC3CCCC3)n2c1	-5	0%	?	-27%	?	-7%
COc1cc(/C=N/NC(=O)c2cc(C)oc2C)ccc1O	-10	14%	-10%	-16%	5%	20%
CCOC(=O)c1ccc(N2C(=O)[C@@H](c3ccccc3)[C@H]2c2ccccc2)cc1	-1	?	?	?	?	2%
Cc1ccc(CN(C(=O)Cn2nnc3ccccc32)C(C(=O)NCc2ccco2)c2cccs2)cc1 (stereo not given)	-13	-6%	?	23µM*	?	-9%
CCC[C@H]1CN(c2ccc(Br)cc2)C(=O)[C@@H]1CC(=O)Nc1ccc(OC)cc1	?	-2%	?	16µM*	/	0%
Cc1ccc(CN(Cc2ccco2)C(=O)c2ccccc2Cl)o1	/	/	23µM*	?	/	/
N#CC1=C(N)Oc2cc(N)ccc2C1c1ccccc1Cl (stereo not given)	46	-25%	?	?	-27%	-10%
O=C(NNC(=S)NC(=O)c1cccnc1)c1ccc(Cl)cc1	38	?	23µM*	15µM*	2%	-30%
Cc1cccc(CCN(C(=O)c2csnn2)C(C(=O)NC2CCCC2)c2ccco2)c1 (stereo not given)	-85*	-13%	15µM*	16µM*	-25%	-18%
Cc1cc(C)n2nc(SCCOc3ccccc3)nc2n1	-11	11%	-9%	-24%	19%	-3%
COc1cccc(C(=O)NC(C)c2ccc(-c3ccccc3)cc2)c1OC (stereo not given)	-64*	-29%	?	?	-12%	-10%
Cc1ccc(-c2ccc(=O)n(Cc3cc(C)ccc3C)n2)cc1	?	?	?	21µM*	?	-13%
CCc1nc2c(OCCC3CCCCC3)cccn2c1N(C)C(=O)c1ccc(OC)cc1	-56*	?	?	21µM*	/	?
CCOCc1[nH]c(=S)[nH]c(=O)c1Cc1ccc(OC(C)C)cc1	4	-5%	2%	0%	1%	-1%
C(=N\Nc1nc(-c2ccccc2)cs1)/c1ccco1	-21	-14%	21µM*	15µM*	?	-13%
COc1cc2c(cc1OC)CN(CCC(=O)c1ccc(Br)cc1)CC2	0	23µM*	3.7µM*	1.6µM*	-17%	26µM*
CC(=O)c1ccccc1OCC(O)CN1CCN(CCN2C(=O)c3cccc4cccc(c34)C2=O)CC1 (stereo not given)	?	?	6.5µM*	6.5µM*	?	?
CCN(CC(=O)NC(C)(C)C)Cc1nc2c(Br)cc(Br)cc2c(=O)[nH]1	-100*	?	?	?	-11%	-4%
Cc1ccc(S(=O)(=O)N2CCC(=O)N(C(COCc3cccc(Cl)c3)Cc3ccccc3)CC2)cc1 (stereo not given)	10	-8%	-91%	18µM*	?	0%
CCC(Sc1nnc2c3ccccc3n(C)c2n1)C(=O)Nc1nnc(C(C)C)s1 (stereo not given)	/	/	?	-30%	/	/

Screens from PubChem.
